Screens (PubChem)
nsP2pro primary: blocks chikungunya virus nsP2 protease peptide cleavage; FRET peptide cleavage, nsP2pro, fluorescence 1 h; Q8JUX6; 31,000 tested, 1.1% active; AID 1964107; Potency, µM (titrated, usually from 24.9 µM), inactives show at the highest dose activity change, negative = inhibition, usual class: inhibitors; calls by dose curve; note: nearly all actives have a fitted effect of over 60% in size
Target sequence (Q8JUX6 whole entry, looked up): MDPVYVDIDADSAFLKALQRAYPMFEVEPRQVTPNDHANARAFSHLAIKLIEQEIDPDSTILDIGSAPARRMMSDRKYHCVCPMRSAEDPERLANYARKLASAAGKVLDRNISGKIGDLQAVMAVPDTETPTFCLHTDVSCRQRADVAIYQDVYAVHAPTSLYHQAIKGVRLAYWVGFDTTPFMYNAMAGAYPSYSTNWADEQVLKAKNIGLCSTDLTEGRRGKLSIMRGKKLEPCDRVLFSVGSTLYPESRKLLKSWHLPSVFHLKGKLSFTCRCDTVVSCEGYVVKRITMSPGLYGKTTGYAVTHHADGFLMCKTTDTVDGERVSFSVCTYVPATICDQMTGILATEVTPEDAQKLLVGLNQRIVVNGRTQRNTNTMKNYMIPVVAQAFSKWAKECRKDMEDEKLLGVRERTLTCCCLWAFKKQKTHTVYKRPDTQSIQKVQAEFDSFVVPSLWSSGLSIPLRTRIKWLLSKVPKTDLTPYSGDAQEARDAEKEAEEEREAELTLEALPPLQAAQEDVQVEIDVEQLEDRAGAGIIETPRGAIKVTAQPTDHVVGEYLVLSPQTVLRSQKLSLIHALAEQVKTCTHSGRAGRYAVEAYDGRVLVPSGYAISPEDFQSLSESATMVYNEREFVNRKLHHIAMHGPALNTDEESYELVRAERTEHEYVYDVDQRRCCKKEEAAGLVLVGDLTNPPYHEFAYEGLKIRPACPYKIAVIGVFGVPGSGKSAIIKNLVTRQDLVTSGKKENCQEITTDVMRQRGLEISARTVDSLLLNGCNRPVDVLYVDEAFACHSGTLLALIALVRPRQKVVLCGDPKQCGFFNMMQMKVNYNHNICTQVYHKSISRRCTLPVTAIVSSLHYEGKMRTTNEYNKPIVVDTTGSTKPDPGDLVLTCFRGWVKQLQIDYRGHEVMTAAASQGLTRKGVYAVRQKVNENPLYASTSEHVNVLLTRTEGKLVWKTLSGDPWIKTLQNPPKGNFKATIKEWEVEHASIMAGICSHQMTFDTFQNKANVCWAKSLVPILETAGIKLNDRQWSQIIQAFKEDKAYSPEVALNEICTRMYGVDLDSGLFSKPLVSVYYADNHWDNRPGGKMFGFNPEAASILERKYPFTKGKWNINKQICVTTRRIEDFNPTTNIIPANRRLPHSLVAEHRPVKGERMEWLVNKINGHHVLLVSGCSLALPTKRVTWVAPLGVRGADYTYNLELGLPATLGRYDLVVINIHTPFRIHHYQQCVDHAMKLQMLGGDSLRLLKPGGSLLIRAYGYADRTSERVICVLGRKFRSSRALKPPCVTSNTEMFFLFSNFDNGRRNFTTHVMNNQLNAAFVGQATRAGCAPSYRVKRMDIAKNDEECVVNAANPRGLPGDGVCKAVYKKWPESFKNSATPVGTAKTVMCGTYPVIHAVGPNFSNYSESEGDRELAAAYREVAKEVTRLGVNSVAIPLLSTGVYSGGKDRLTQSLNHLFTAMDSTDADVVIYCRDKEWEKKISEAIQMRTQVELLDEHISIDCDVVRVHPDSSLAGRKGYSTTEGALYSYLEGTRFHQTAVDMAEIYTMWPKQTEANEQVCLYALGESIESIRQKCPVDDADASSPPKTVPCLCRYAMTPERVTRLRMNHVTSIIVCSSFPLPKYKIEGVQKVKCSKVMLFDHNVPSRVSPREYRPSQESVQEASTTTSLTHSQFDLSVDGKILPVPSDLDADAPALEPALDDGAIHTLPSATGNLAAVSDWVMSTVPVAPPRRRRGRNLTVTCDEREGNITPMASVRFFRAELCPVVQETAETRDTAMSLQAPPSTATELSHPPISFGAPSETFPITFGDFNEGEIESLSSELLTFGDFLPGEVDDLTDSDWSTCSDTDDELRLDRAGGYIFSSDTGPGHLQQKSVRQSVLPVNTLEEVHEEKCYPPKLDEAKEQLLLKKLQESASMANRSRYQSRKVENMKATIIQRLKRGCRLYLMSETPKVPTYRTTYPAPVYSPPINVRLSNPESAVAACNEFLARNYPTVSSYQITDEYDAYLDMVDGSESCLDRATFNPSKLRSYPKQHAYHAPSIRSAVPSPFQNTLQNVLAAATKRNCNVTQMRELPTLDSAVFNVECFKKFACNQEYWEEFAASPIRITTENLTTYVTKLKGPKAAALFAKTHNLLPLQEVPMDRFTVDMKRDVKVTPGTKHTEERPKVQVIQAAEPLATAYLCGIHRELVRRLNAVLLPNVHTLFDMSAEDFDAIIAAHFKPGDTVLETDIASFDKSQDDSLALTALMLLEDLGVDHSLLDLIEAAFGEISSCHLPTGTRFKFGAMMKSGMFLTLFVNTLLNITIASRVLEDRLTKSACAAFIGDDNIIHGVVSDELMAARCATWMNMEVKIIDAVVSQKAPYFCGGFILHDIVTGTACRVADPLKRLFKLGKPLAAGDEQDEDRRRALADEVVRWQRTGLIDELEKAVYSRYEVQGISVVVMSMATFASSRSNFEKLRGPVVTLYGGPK
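FRET cleavage of 2.5 uM peptide 2 by 150 nM CHIKV protease domain at pH 8.0 (Tris, Tween 20). Compounds at 7 concentrations (up to 25 uM) preincubated 15 min. Fluorescence read after 1 h at room temperature.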
* = called active by the depositor; i = inactive; ! = a repeat was not active; [ ] = remark or other dose. Only a selection was taken, and hits are over-represented in it overall. % is set by controls: 0 for no effect and ±100 for the full control effect; potency is the fitted concentration of half-maximal effect.

SMILES	nsP2pro primary
COc1ccc(-c2nc3ccc(OC)cc3s2)cc1	1.0%
N[C@@H](C=O)[C@@H](O)[C@@H](O)[C@H](O)CO	-27.8%
COc1ccccc1OC1(C(=O)O)CCN(Cc2cccnc2)CC1	0.8%
COC(=O)CCSC/C=C(\C)CCn1cc(CCc2ccc(-c3ccccc3)cc2)nn1	-10.4%
O=C1CCCC2=C1C(c1[nH]ncc1Cl)NC(=NCc1nccs1)N2 (stereo not drawn)	1.6%
CC(C)C[C@H]1C(=O)O[C@H](Cc2ccc(N3CCOCC3)cc2)C(=O)N(C)[C@@H](CC(C)C)C(=O)O[C@H](C)C(=O)N(C)[C@@H](CC(C)C)C(=O)O[C@H](Cc2ccc(N3CCOCC3)cc2)C(=O)N(C)[C@@H](CC(C)C)C(=O)O[C@H](C)C(=O)N1C	6.1%
C=C1CC[C@H](O)C/C1=C\C=C1/CCC[C@]2(C)[C@@H]([C@H](C)CC[C@H](O)C(C)(C)O)CC[C@@H]12	-27.6%
COc1cc(NS(=O)(=O)c2ccc(C)cc2)c(C(=O)Nc2nc(-c3ccccc3)cs2)cc1OC	i
COC1=C(OC)C(=O)C(CC=C(C)CCC=C(C)CCC=C(C)CCC=C(C)CCC=C(C)CCC=C(C)CCC=C(C)CCC=C(C)CCC=C(C)CCC=C(C)C)=C(C)C1=O	-3.4%[2.68 µM]
Cc1ccc(CNc2ccccc2C(=O)Nc2nc(-c3ccccc3)cs2)cc1	-9.6%
Fc1cc(Nc2nc(-c3ccncc3)nc3ccccc23)ccc1-c1ccc2[nH]ncc2c1	i
COc1cccc(S(=O)(=O)Nc2cnccc2C(=O)Nc2nc(-c3ccccc3)cs2)c1	i
O=C(O)CCCC(=O)N[C@H]1CO[C@H]2[C@@H]1OC[C@@H]2Nc1nccc(-c2ccc3c(c2)OCO3)n1	-13.9%
C=C1C(=O)O[C@H]2[C@H]1[C@@H](OC(=O)/C(C)=C\C)C[C@]1(C)O[C@@H]1[C@H]1O[C@H]1C(=C)[C@H]2O	-4.5%
O=C(c1ccc(Cl)nc1)N1CCC2(CC1)CCN(Cc1cccs1)c1ccccc1O2	-1.6%
CC1(C)O[C@H]2CC(=O)OC[C@]23[C@H]2CC[C@@]4(C)[C@H](c5ccoc5)OC(=O)[C@H]5O[C@]54[C@]2(C)C(=O)C[C@@H]13	-13.4%
O=C(Nc1ccc(-c2nc3ccccc3[nH]2)cc1)c1ccc2ncsc2c1	11.2µM*
O=C(COc1ccccc1)N[C@H]1CO[C@H]2[C@@H]1OC[C@@H]2Nc1nccc(-c2ccco2)n1	12.6µM*
Cn1cc(-c2cnc(Nc3ccc(F)c(Cl)c3)c3c2CCO3)cn1	8.91µM*
O=C(CN1C(=O)N/C(=C\c2cccn2-c2cccc(C(=O)O)c2)C1=O)Nc1cccc(Cl)c1	i
Cc1ccc(S(=O)(=O)Nc2cnccc2C(=O)Nc2ccc(C#N)cc2)cc1	i
CC(=O)OC1CCC2(C)C(CCC3(C)C2CC=C2C4C(C)C(C)CCC4(C)CCC23C)C1(C)C(=O)O (stereo not drawn)	1.21µM*
O=C(O)CC[C@@H](O)C(=O)O	-14.7%
O=c1cc(-c2ccncc2)oc2c(-c3cccc(CO)c3)nccc12	14.1µM*
Cc1cc(-c2nnc3n2CCCCC3)c(C)n1-c1ccncc1	-16.8%
SMILES	nsP2pro primary
Cc1cc(F)ccc1NC(=O)CCC1CCCN(C(=O)CC2=CCCCC2)C1 (stereo not drawn)	-0.8%
FC(F)(F)c1cc(N2CCN(C(=S)Nc3cc(Cl)ccn3)CC2)cc(C(F)(F)F)c1	i
OCCN1CCN(CCCN2c3ccccc3Sc3ccc(C(F)(F)F)cc32)CC1	25.0%
CCCCCCCCN=C(N)NC(N)=NCc1ccc(Cl)c(Cl)c1	98.2%
O=C1Nc2ccccc2CC12CCN(Cc1cccnc1)C2 (stereo not drawn)	-7.2%[39.2 µM]
C=C1C[C@]23C[C@H]1CC[C@H]2[C@@]12CC[C@H](O)[C@@](C)(C(=O)O1)[C@H]2[C@@H]3C(=O)O	-8.8%
Cc1ccc(-c2nccc(=O)n2C(C)C(=O)NCCc2ccccc2)cc1 (stereo not drawn)	i
COc1ccc(NC(=O)c2ccc(-c3nc4ccccc4[nH]3)cc2)cc1OC	i
O=C(NCc1ccnc2[nH]ccc12)c1cccc(Br)c1	11.2µM*
O=C(O)/C(S)=C/c1c[nH]c2ccc(F)cc12	11.1µM*
Cc1cc(NC(=O)Nc2nnc(-c3cccnc3)s2)ccc1F	-15.6%
N#CC1=C2SCN(C3CCCCC3)CN2C(=O)CC1c1ccc(Br)cc1 (stereo not drawn)	-0.5%
COc1ccc(CNC(=O)c2nc(SCc3ccccc3F)ncc2Cl)cc1	-18.6%
NCCCC[C@H](NC(=O)[C@@H]1CCCN1C(=O)[C@@H]1CSSC[C@H](N)C(=O)N[C@@H](Cc2ccccc2)C(=O)N[C@@H](Cc2ccccc2)C(=O)N[C@@H](CCC(N)=O)C(=O)N[C@@H](CC(N)=O)C(=O)N1)C(=O)NCC(N)=O	-12.1%
OCc1ccnc(NC(=S)N2CCN(c3cccc(C(F)(F)F)c3)CC2)c1	i
COc1ccc(-n2c(C)cc(-c3nnc4n3CCCCC4)c2C)cc1	-27.6%
O=C(NCc1ccncc1)c1nc2c(o1)CCN(CCCc1ccccc1)CC2	14.1µM*
COc1cccc2c1OCCCN(c1cc(C3CC(O)C3)nc(N)n1)C2 (stereo not drawn)	2.5%
CCOc1ccc(CCNC(=O)c2cc3ccccc3n2Cc2ccccn2)cc1OCC	7.94µM*
CC[C@H]1[C@@H](O)[C@@H]2[C@H](CC[C@]3(C)[C@@H]([C@H](C)CCC(=O)O)CC[C@@H]23)[C@@]2(C)CC[C@@H](O)C[C@@H]12	-0.2%
COc1ccccc1C(=O)Nc1ccc(NC(=O)c2cccs2)cc1	-7.5%
CC1=C(c2ccc(Cl)cc2)S(=O)(=O)N=C1N1CCC(C(=O)NCCc2ccco2)CC1	11.2µM*
CCOc1ccc(C(c2c(O)cc(C)n(CCOC)c2=O)N2CCN(c3ccccc3F)CC2)cc1 (stereo not drawn)	12.6µM*
O=C(Nc1ccc(-c2nc3ccccc3[nH]2)cc1)c1ccc2sccc2c1	-10.7%
N#Cc1nc(-c2cccc3ccccc23)oc1Nc1ccccc1	-2.7%
SMILES	nsP2pro primary
Cc1ccc(OCCn2c(CCNC(=O)N3CCCCC3)nc3ccccc32)cc1	i
NC1=N[C@@](c2cccc(-c3cncnc3)c2)(c2ccnc(C(F)F)c2)c2cccc(F)c21	-4.1%
O=C(NCCN1CCCC1)[C@H](Cc1ccc(OS(=O)(=O)c2cccc3cnccc23)cc1)NS(=O)(=O)c1cccc2cnccc12	i
C=CC1(C)CC(O)C(C(=C)C(=O)OC)C(O)C1C(=C)CO (stereo not drawn)	-19.3%
Nc1c(-c2ccncc2)cc[nH]c1=O	-19.9%
Cc1cc(OCCCS(C)(=O)=O)cc(C)c1-c1cccc(COc2ccc(C3=CC(=O)NS3=O)cc2)c1 (stereo not drawn)	484.7%
CC(=O)OCC1=C(C(=O)O)N2C(=O)[C@@H](NC(=O)Cc3cccs3)[C@H]2SC1	0.1%
C=C(C)[C@@H]1CC=C(COC(=O)NC(=O)c2ncn3c(=O)n(C)nnc23)CC1	-11.4%
Cc1ccc(-c2ccc3c(c2)C=C(C(=O)Nc2ccc(C[N+](C)(C)C4CCOCC4)cc2)CCC3)cc1	235.1%
Cc1c(C(=O)OC2CCCCCC2)[nH]c2c1C(=O)CC(c1ccccc1Cl)C2 (stereo not drawn)	-22.9%
CC1CCC2(C(=O)O)CCC3(C)C(=CCC4C5(C)CCC(O)C(C)(C)C5CCC43C)C2C1C (stereo not drawn)	1.8%
O=C(N[C@H]1CO[C@H]2[C@@H]1OC[C@@H]2Nc1nccc(-c2ccco2)n1)c1ccco1	1µM*
O=C(NCc1ccccc1Cl)c1ccc2nnc(-c3ccoc3)n2c1	11.2µM*
O=C(Cc1ccccc1)Nc1ccc(S(=O)(=O)Nc2nccs2)cc1	-0.8%
Cc1ccc(-c2cc(C(=O)Nc3ccc(S(N)(=O)=O)cc3)c3ccccc3n2)cc1C	-22.9%
C=C1C(=O)O[C@@H]2/C=C(/C)[C@@H](OC(C)=O)C/C=C(\C)C[C@@H](OC(=O)/C(=C/CO)CO)[C@@H]12	-7.8%[10 µM]
